Screens (PubChem BioAssay)
IL-1B inflam inh – qHTS for Inhibitors of Inflammasome Signaling: IL-1-beta AlphaLISA Primary Screen; THP-1 LPS/ATP IL-1B secretion, AlphaLISA, 16 h; hits give low values; activity change, % at 57.5 µM; actives 4.7% (n = 360,000); AID 743279, 2014; in the data active means activity change below about -50%; inconclusive means mostly about -30% to -49%; further: on the % scale 0 is the no-effect control and ±100 the full control effect
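Secreted IL-1B measured by AlphaLISA bead assay after 16 h compound exposure of THP-1 cells; compounds (final up to 57.5 uM) added 1 h before LPS (250 ng/mL) and ATP (1.25 mM) stimulation; lower signal means less secretion.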
TDP1 cell CPT – qHTS for Inhibitors of human tyrosyl-DNA phosphodiesterase 1 (TDP1): qHTS in cells in presence of CPT; Potency, µM (doses to about 46.2 µM), for the others: at the top dose activity change, negative = growth inhibition, actives largely listed as inhibitors; actives 12% (n = 420,000); chicken DT40 Tdp1-/-;hTDP1 cells + 20 nM CPT, ATP luminescence, 48 h; AID 686979, 2013; further: potency means the concentration at half of the fitted maximal effect; on the % scale 0 is the no-effect control and ±100 the full control effect; nearly all actives have a fitted effect of over 55% in size
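Chicken DT40 Tdp1-/- cells complemented with human TDP1, 400 cells/well, exposed to compounds plus 20 nM camptothecin for at least 48 h at 37 C; viability read as ATP content by CellTiter-Glo luminescence.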
TDP1 cell noCPT – qHTS for Inhibitors of human tyrosyl-DNA phosphodiesterase 1 (TDP1): qHTS in cells in absence of CPT; Potency, µM (highest dose often 46.2 µM), without a hit: at the highest dose activity change, negative = growth inhibition, actives largely listed as inhibitors; AID 686978, 2013; DT40 Tdp1-/- hTDP1 cells, no CPT, ATP luminescence, 48 h; actives 15% (n = 420,000); further: potency means the concentration at half of the fitted maximal effect; on the % scale 0 is the no-effect control and ±100 the full control effect; nearly all actives have a fitted effect of over 55% in size
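Chicken DT40 Tdp1-/- cells stably complemented with human TDP1 were seeded at 400 cells/well with DMSO in place of 20 nM camptothecin. After compound pinning, cells grew at least 48 hr at 37 °C; viability read by CellTiter-Glo luminescence.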
HepG2 tox – qHTS for Inhibitors of TGF-b: Cytotox Counterscreen; HepG2 CAGA-GFP viability, ATP luminescence, 18 h; Potency, µM (highest dose often 46.1 µM), for inactives: top-dose activity change, negative = cytotoxicity, usual class: cytotoxic; actives 0.76% (n = 410,000); AID 588856, 2011; further: potency means the concentration at half of the fitted maximal effect
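HepG2 CAGA-GFP cells (1000/well, DMEM with 1% FBS) received compound, then TGF-beta at 500 pg/mL final, and were incubated 18 hours at 37 degrees C. Viability was read by CellTiter-Glo luminescence. Media-only wells were set as complete cell-killing and DMSO as no toxicity.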
S-ASM inh – Inhibitors of Secretory Acid Sphingomyelinase (S-ASM): qHTS. Sphingomyelin phosphodiesterase (Homo sapiens), P17405. placental ASM, HMU-PC fluorogenic substrate, 60 min. Potency, µM (series often up to 57.5 µM), for the others: top-dose activity change, negative = inhibition, usual class: inhibitors. actives 0.006% (n = 340,000); further: potency means the concentration at half of the fitted maximal effect
Target sequence (P17405 47-631 limits assumed): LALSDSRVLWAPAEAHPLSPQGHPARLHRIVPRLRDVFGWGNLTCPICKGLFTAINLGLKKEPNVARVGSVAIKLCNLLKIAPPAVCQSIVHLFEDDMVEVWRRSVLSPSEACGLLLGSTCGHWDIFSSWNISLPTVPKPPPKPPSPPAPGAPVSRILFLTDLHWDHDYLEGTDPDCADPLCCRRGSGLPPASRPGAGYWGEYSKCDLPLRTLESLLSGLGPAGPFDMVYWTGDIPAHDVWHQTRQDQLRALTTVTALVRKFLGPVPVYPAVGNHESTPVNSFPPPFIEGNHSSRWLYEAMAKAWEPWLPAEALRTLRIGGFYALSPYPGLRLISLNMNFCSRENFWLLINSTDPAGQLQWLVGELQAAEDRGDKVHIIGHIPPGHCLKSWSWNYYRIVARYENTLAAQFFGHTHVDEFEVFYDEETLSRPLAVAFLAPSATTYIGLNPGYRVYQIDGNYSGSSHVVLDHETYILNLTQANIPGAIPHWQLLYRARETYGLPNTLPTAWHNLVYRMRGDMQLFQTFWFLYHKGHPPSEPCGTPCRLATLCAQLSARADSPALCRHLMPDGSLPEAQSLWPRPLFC
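Human placenta-derived ASM enzyme was preincubated with compound for 10 minutes at room temperature, then given fluorogenic substrate HMU-PC0 (9 uM final) for 60 minutes at 37 °C; a pH 10 stop preceded fluorescence reading at Ex 386/Em 447 nm.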
TGFb inhibitor – qHTS for Inhibitors of TGF-b | HepG2 CAGA-GFP TGF-b/SMAD3 reporter, GFP fluorescence, 18 h; TGF-beta stimulated, 500 pg/mL final | Potency, µM (series often up to 46.1 µM), for inactives: top-dose activity, negative = inhibition, hits mostly inhibitors | actives 1.2% (n = 410,000) | AID 588855, 2011; further: potency means the concentration at half of the fitted maximal effect; on the % scale 0 is the no-effect control and ±100 the full control effect; nearly all actives have a fitted effect of over 65% in size
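HEPG2 CAGA-GFP cells (1000/well, DMEM with 1% FBS) were pre-incubated 2 h at 37 degrees C, given compound by pin tool, then stimulated with TGF-beta at 500 pg/mL final for 18 h before per-cell GFP fluorescence imaging.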
Starred values were filed as active, the others as inactive; ? = inconclusive; nt = not tested or not shown. An excerpt weighted towards active compounds, which were near 19% of everything screened. Unless noted, the call rests on the fitted dose curve; in most records, active means well fitted curve in the direction sought with a large enough effect; inconclusive means small, poorly fitted or top-dose-only effect, or another doubt; inactive means no such curve, though single readings can be large; an effect the other way counts as inactive or inconclusive.

SMILES	IL-1B inflam inh	TDP1 cell CPT	TDP1 cell noCPT	HepG2 tox	S-ASM inh	TGFb inhibitor
CCc1c(C)sc2c1CCN(C(=O)Nc1cc(C)cc(C)c1)C2c1ccccc1 (stereo not drawn)	nt	3.7µM*	8.2µM*	-22%	nt	-2%
CC(CCc1ccc(O)cc1)N1CCC(Oc2ccc(C(=O)N3CCCC3)cc2)CC1 (stereo not drawn)	-6	7%	-4%	-8%	-3%	13%
CN(Cc1ccccc1)C(=O)CCSc1nc(-c2ccc3c(c2)OCO3)cc(C(F)(F)F)n1	8	?	18µM*	4%	164%	6%
CC(C)[C@H](NC(=O)Nc1ccc(Oc2ccccc2)cc1)C(=O)O	17	12µM*	13µM*	-2%	0%	21%
COC(=O)C1=C(C)NC(=O)NC1c1cn(-c2ccccc2)nc1-c1cccs1 (stereo not drawn)	-8	?	-14%	-30%	-4%	3%
Cc1cc(/C=C2\SC(=S)NC2=O)c(C)n1-c1ccc(O)cc1	0	-28%	6%	-21%	-18%	-3%
C[C@@H](NC(=O)c1nc[nH]c1C(=O)N[C@@H](Cc1ccccc1)C(=O)OCc1ccccc1)c1ccccc1	46	?	18µM*	-14%	-3%	?
COc1ccc(C(C(=O)NC(C)(C)C)N(C(=O)CCC(=O)Nc2cc(C)on2)c2cc(C)cc(C)c2)cc1 (stereo not drawn)	-2	?	21µM*	4%	-2%	5%
Cc1ccccc1N1CCN(C2CCCN(C(=O)c3cnsn3)C2)CC1 (stereo not drawn)	-9	?	1%	2%	1%	-6%
O=C(NCC(c1cccnc1)N1CCN(Cc2ccccc2)CC1)C(=O)Nc1cccc(F)c1 (stereo not drawn)	nt	26µM*	23µM*	-36%	nt	1%
Cn1nc([N+](=O)[O-])nc1N1CCN(c2ccc(F)cc2)CC1	-2	-4%	0%	9%	-1%	12%
COC(=O)c1ccc(CC2(C)C(=O)Nc3ccc(-c4cccc(C(F)(F)F)c4)cc32)o1 (stereo not drawn)	-24	?	16µM*	22µM*	nt	?
CCc1cccc2c(C(=O)C(NCCCOC)c3ccccc3)c[nH]c12 (stereo not drawn)	-3	?	?	-14%	-2%	-23%
COc1cccc(NC(=O)C2(C)CCN2Cc2ccc3ccccc3c2)c1 (stereo not drawn)	6	?	?	-11%	nt	?
COc1ccc(C(=O)NCCn2cc(SCC(=O)Nc3ccccc3)c3ccccc32)cc1OC	nt	?	?	0%	nt	-10%
COc1ccc(OC)c(-c2cc(C(=O)NCCc3ccccc3)c3c(-c4ccc(C)cc4)[nH]nc3n2)c1	nt	23µM*	13µM*	-18%	nt	?
Cc1ccc(N2CCN(C(=O)NC3CCCCC3)CC2)c(C)c1	-11	?	?	-2%	1%	9%
CC(C)CN(C#N)c1nc(N2CCOCC2)nc(N2CCOCC2)n1	-10	12µM*	12µM*	-7%	0%	-6%
CCn1cc(C(=O)NCC(C)C)c(=O)c2cc(F)c(N3CCN(C)CC3)cc21	-21	4%	10%	39%	2%	34%
Nc1c(Cl)cc(-c2csc(N3CCCC3c3nc4cc(Cl)c(N5CCCCC5)cc4n3CCOCCO)n2)cc1Cl (stereo not drawn)	-11	?	?	-18%	-13%	-26%
O=C(c1cc2nc(-c3ccccc3)cc(-c3ccccc3)n2n1)N1CCN(C(=O)c2ccco2)CC1	?	23µM*	15µM*	-16%	127%	-32%
O=C(c1cc(=O)[nH]c2ccccc12)N(Cc1nnc(-c2ccccc2Cl)o1)C1CC1	-8	13µM*	?	-11%	0%	17%
CC(NC(=O)c1cccc(S(=O)(=O)N(C)c2ccccc2)c1)c1cccnc1 (stereo not drawn)	-6	18µM*	18µM*	-1%	2%	0%
Cc1csc2nc(COc3ccc(NC(=O)C(C)C)cc3)cc(=O)n12	nt	-2%	-27%	2%	nt	-6%
Cc1ccccc1NS(=O)(=O)c1cc(C(=O)NCCC2=CCCCC2)ccc1C	-14	?	?	-16%	-8%	?
SMILES	IL-1B inflam inh	TDP1 cell CPT	TDP1 cell noCPT	HepG2 tox	S-ASM inh	TGFb inhibitor
Cc1ccc(C(=O)C[n+]2cccc3cc(C)ccc32)cc1	-8	12µM*	15µM*	0%	-2%	33%
CN(C)c1nc(C(=O)NN)nc(N(C)C)n1	-8	2%	-2%	7%	2%	-2%
CN1CCN(Cc2cc(=O)oc3cc4c(cc23)CCC4)CC1	-1	?	0%	-2%	0%	-6%
COc1cc(NS(=O)(=O)c2ccc3[nH]c4c(c3c2)CCCCCC4)cc(OC)c1	nt	?	12µM*	-103%	nt	13µM*
CN1OC[C@@H]2CN[C@H](c3cccc(N4CCOCC4)c3)C[C@@H]21	-7	-3%	5%	1%	nt	0%
CCOc1ccc(OCC)c(S(=O)(=O)n2ccnc2C)c1	0	-13%	-12%	-5%	-1%	-15%
COc1ccc(C(C(=O)NC(C)(C)C)N(CCc2ccc(OC)c(OC)c2)C(=O)CCC(=O)Nc2cc(C)on2)cc1 (stereo not drawn)	-5	?	?	-23%	-4%	6%
COc1ccc(Cl)cc1NC(=O)c1cn(C2CCCC2)c(=O)c2c1c1ccccc1n2C	nt	?	?	-9%	nt	-4%
c1ccc(Nc2ncnc3sccc23)cc1	6	-2%	-14%	1%	3%	31%
CNC(=O)NC(=O)CSc1nnc(-c2ccco2)n1-c1ccccc1	4	-15%	-1%	-1%	2%	-3%
Cc1ccc(NC(=S)NC(=O)C2CCCCC2)c(Br)c1	46	?	15µM*	-6%	-4%	0%
CCCNC(=O)c1ccc(N2CCC3(CC2)CC(c2cccc(Br)c2)=NO3)c(NC(=O)c2ccc(Br)cc2)c1	-24	-15%	-16%	5%	-6%	-23%
Cc1ccc(NC(=O)C2(C)CCN2C(=O)C2CCCCC2)cc1C (stereo not drawn)	11	?	18µM*	-18%	nt	-21%
CCCCNC(=S)Nc1ccc(C(F)(F)F)cc1	-94*	?	?	-55%	-5%	-61%
